In PubChem BioAssay (NCATS) one finds Potency data, which are given here for 23 compounds.

Structures are written as SMILES. Records with an inconclusive call do not appear. The source made the active and inactive calls. The call rests on the fitted dose curve; in most records, active means well fitted cell-killing curve with a large enough effect; inconclusive means small, poorly fitted or top-dose-only effect; inactive means no such curve, though single readings can be large or run the other way. Numbered stars: 1 amine (or outer) side, 2 acyl side, 3 side chain; on linkers, the order of the positions; unused ones are H or OH. Bridge positions count the residues as written; N and C are the ends. Square brackets hold non-standard residues; d marks the D form. Peptide text beside a SMILES is read from it. I, II: the chains in the order shown. Actinocin(9to1) = Cc1c2oc3c(C)ccc(C(=O)[*:1])c3nc-2c(C(=O)[*:2])c(N)c1=O; NMeV = CN[C@H](C(=O)O)C(C)C; Sar = CNCC(=O)O
Potency means the concentration at half of the fitted maximal effect.

The assay is described as follows: qHTS of pediatric cancer cell lines to identify multiple opportunities for drug repurposing: Confirmatory screen for SK-N-MC cells (AID 1347111).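 Further: cells exposed to compound for 48 h before the readout; nearly all actives have a fitted effect of over 70% in size.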 To be noted: SK-N-MC cell viability; series mostly up to 45.9 µM. From the text:
Drug repurposing or repositioning has been offered as a strategy for drug development in oncology programs. This approach has special potential for childhood cancers and other rare or orphan diseases, where the expected return on new drug development has been a disincentive to pharmaceuticals.
In this project we exploit the poly-pharmacology of drugs to discover new indications via phenotypic screening of a panel of 19 well-characterized cell lines derived from solid tumors seen in children and adolescents. The goal is to identify approved drugs with previously unrecognized anticancer properties that has the potential to reveal new mechanisms and biological processes involved in carcinogenesis or drug resistance. We employed a titration-based paradigm (quantitative high-throughput screening or qHTS), where all compounds were tested at multiple concentrations for their effect on cell viability. Concentration-response curves (CRCs) were derived directly from the primary screen, and both potency and efficacy values were used to identify compounds with robust bioactivity profiles. We screened the NIH Chemical Genomics Center (NCGC) Pharmaceutical Collection (NPC) and Mechanism Interrogation Plate (MIPE) small molecule collections of approved and investigational compounds against these cell lines; and measured metabolically active cells after 48 hours of compound treatment as a proxy for cell viability.
Assay Submitter: Nathalia J. Martinez, National Center for Advancing Translational Sciences, National Institutes of Health, Rockville, MD, USA; email: natalia.martinez@nih.gov
[1] Shen, M et al. Quantitative high-throughput phenotypic screening of pediatric cancer cell lines identifies multiple opportunities for drug repurposing. Oncotarget 2017 Dec 19;9(4):4758-4772. PMID 29435139.
The cells were obtained from University of North Carolina (UNC), Pediatric Preclinical Testing Program (PPT), and Coriell Institute (CI).
qHTS cell viability assay:
Cells were assayed in growth media at a density of 500-1,000 cells/well. Five microliters of cells were dispensed into 1,536-well, white, solid-bottom, TC-treated plates (Greiner Bio One) using a multidrop dispenser and incubated at 37 degrees C, 5% CO2, under a humidified atmosphere for 5 hours. Twenty-three nanoliters of compounds and controls (neutral control DMSO or positive control bortezomib at final concentration of 2.3 µM) were subsequently transferred by Kalypsys pintool. For primary screens, the MIPE collection was tested at 11-point dilutions (final concentrations range from 0.78 nM to 46 µM) and the NPC collection at 8-point dilutions (final concentrations range from 0.59nM to 46 µM). Compounds tested in follow-up screens were assayed at 11-point dilutions. Cells were incubated for 48 hours, followed by addition of 3 uL of CellTiter-Glo (Promega). After a 15 min incubation at room temperature, samples were analyzed for luminescence intensity using a ViewLux High-throughput CCD imager equipped with clear filters.
In general terms: Quantitative high-throughput screening tests each substance at several concentrations.
For the compound `COCc1c(C(C)C)nc(C(C)C)c(/C=C/[C@@H](O)C[C@@H](O)CC(=O)O)c1-c1ccc(F)cc1`, the Potency was 2.93 µM (active).
On to `CC(=O)Oc1ccc2c(c1)CC[C@@H]1[C@@H]2CC[C@]2(C)[C@@H](O)CC[C@@H]12`, for which the Potency is 6.57 µM (active).
The entry for `NC(=O)CC[C@@H]1NC(=O)[C@H](Cc2ccccc2)NC(=O)[C@H](Cc2ccc(O)cc2)NC(=O)CCSSC[C@@H](C(=O)N2CCC[C@H]2C(=O)N[C@@H](CCCN=C(N)N)C(=O)NCC(N)=O)NC(=O)[C@H](CC(N)=O)NC1=O` is “inactive”; for `CC(=O)OCC(=O)[C@@]12N=C(C)O[C@@H]1C[C@H]1[C@@H]3CCC4=CC(=O)C=C[C@]4(C)[C@H]3[C@@H](O)C[C@@]12C` it is 0.261 µM (active); for `COc1cc(C=C2CCC/C(=C\c3ccc(O)c(OC)c3)C2=O)ccc1O` it is 0.465 µM (active).
With `CN(C)/N=N/c1nc[nH]c1C(N)=O`, the Potency is 9.27 µM (active).
The figure for `CCCCCCC[N+](CC)(CC)CCCCc1ccc(Cl)cc1` is 9.27 µM (active); for `C=C1C[C@H]2[C@@H]3C=C(C)C4=CC(=O)CC[C@]4(C)[C@H]3CC[C@]2(C)[C@@]1(OC(C)=O)C(C)=O` it is 2.61 µM (active).
The entry for `CC(=O)OCC(=O)[C@@]1(O)CC[C@H]2[C@@H]3CCC4=CC(=O)C=C[C@]4(C)[C@H]3[C@@H](O)C[C@@]21C` is “inactive”.
As for `Cc1c2oc3c(C)ccc(C(=O)N[C@@H]4C(=O)N[C@H](C(C)C)C(=O)N5CCC[C@H]5C(=O)N(C)CC(=O)N(C)[C@@H](C(C)C)C(=O)O[C@@H]4C)c3nc-2c(C(=O)N[C@@H]2C(=O)N[C@H](C(C)C)C(=O)N3CCC[C@H]3C(=O)N(C)CC(=O)N(C)[C@@H](C(C)C)C(=O)O[C@@H]2C)c(N)c1=O` (I: T[dV]P[Sar][NMeV] / II: T[dV]P[Sar][NMeV]; ester I:1-I:C, II:1-II:C; linker I:N-II:N via Actinocin(9to1)), the figure is 0.0052 µM (active).
Take `COc1cccc2c1C(=O)c1c(O)c3c(c(O)c1C2=O)C[C@@](O)(C(=O)CO)C[C@@H]3O[C@H]1C[C@H](N)[C@H](O)[C@H](C)O1`: the Potency is 0.293 µM (active).
The figure for `CC(=O)O[C@]1(C(C)=O)CC[C@H]2[C@@H]3C[C@H](C)C4=CC(=O)CC[C@]4(C)[C@H]3CC[C@@]21C` is 23.3 µM (active); for `C[C@]12C=CC(=O)C=C1[C@@H](F)C[C@@H]1[C@@H]2[C@@H](O)C[C@@]2(C)[C@H]1CC[C@]2(O)C(=O)CO` it is “inactive”.
As for `C[n+]1c2cc(N)ccc2cc2ccc(N)cc21` (tested in a mixture with another compound), the figure is 6.57 µM (active); as for `C[C@H]1C[C@H]2[C@@H]3CCC4=CC(=O)C=C[C@]4(C)[C@@]3(Cl)[C@@H](O)C[C@]2(C)[C@@]1(O)C(=O)CO`, “inactive”.
The figure for `CC(C)(C(=O)c1cccnc1)c1cccnc1` is 2.93 µM (active); for `CCCC(=O)O[C@]1(C(=O)CO)CC[C@H]2[C@@H]3CCC4=CC(=O)CC[C@]4(C)[C@H]3[C@@H](O)C[C@@]21C` it is “inactive”; for `CCC(C(=O)OCCN(CC)CC)c1ccccc1` (stereo not drawn) it is 13.1 µM (active).
Turning to `O=C(CCCN1CCC(O)(c2ccc(Br)cc2)CC1)c1ccc(F)cc1`, the Potency was 2.61 µM (active).
Turning to `CCCCC(CC)CN=C(N)NC(N)=NCCCCCCN=C(N)NC(N)=NCC(CC)CCCC` (stereo not drawn), the Potency is 7.37 µM (active).
The figure for `CN(C)C(=S)SC(=S)N(C)C` is 2.93 µM (active); for `CC(=O)OCC(=O)[C@@]1(O)[C@H](C)C[C@H]2[C@@H]3CCC4=CC(=O)C=C[C@]4(C)[C@@]3(F)[C@@H](O)C[C@@]21C` it is 29.3 µM (active).
The figure for `NC(CO)(CO)CO` is 8.27 µM (active).
